Sampled rows, rich in hits. Any-hit rate of the full collection: about 1%.
rTrxR1 inhibitor: rat TrxR1 inhibition. O89049. recombinant rTrxR1, NADPH fluorescence consumption, selenite substrate. Potency, µM (series often up to 114 µM), without a hit: at the top dose activity change, negative = inhibition, actives largely listed as inhibitors. 390,000 tested, 1% active; further: nearly all actives have a fitted effect of over 65% in size
Target sequence (O89049 whole entry, looked up): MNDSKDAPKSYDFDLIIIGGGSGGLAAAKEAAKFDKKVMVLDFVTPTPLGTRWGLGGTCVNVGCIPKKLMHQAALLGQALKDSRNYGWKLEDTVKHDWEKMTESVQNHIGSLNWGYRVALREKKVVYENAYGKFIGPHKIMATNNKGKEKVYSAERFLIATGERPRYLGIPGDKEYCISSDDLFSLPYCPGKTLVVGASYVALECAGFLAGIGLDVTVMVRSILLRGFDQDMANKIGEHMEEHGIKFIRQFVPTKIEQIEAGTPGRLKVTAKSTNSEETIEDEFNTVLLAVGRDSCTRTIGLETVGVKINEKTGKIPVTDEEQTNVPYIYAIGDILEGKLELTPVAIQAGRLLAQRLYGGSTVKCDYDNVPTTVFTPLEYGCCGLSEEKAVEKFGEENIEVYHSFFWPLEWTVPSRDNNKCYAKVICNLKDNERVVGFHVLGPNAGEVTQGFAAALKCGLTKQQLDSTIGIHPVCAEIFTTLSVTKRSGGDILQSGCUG
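Rat TrxR1 (90 nM in the dispensed reagent) was pre-reduced with 400 uM NADPH for 5 min at room temperature, then incubated with compound for 15 min. After 400 uM selenite was added, NADPH fluorescence (Ex 340/Em 450 nm) was followed for 8 min.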
RGS4 inh: human RGS4 inhibition. P49798. Transcreener GDP fluorescence polarization, RGS4-accelerated GTP hydrolysis. Potency, µM (top dose mostly 114 µM), for the others: at the highest dose activity change, negative = inhibition, actives largely listed as inhibitors. 390,000 tested, 0.039% active. AID 504845; further: nearly all actives have a fitted effect of over 75% in size
Target sequence (P49798 whole entry, looked up): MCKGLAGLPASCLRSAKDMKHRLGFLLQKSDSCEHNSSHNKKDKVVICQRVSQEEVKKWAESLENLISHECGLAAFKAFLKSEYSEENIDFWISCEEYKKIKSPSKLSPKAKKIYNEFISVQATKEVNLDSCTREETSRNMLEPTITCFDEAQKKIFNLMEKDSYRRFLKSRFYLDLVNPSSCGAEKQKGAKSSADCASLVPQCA
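MLSMR compounds (23 nl, pin-transferred) preincubated 10 min at room temperature with a 500nM (2x) first reagent, then RGS4 at 900nM (2x) plus Transcreener GDP mix added; fluorescence polarization (620/688 nm) read before and after 90 min at 30 °C.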
GALK inhibitor: inhibitors of human galactokinase | P51570 | Purified GALK, Kinase-Glo residual ATP luminescence | Potency, µM (titrated, usually from 57.5 µM), for inactives: at the top dose activity change, negative = inhibition, usual class: inhibitors | 270,000 tested, 0.007% active | AID 1868
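Quantitative HTS: GALK 5 nM, ATP 35 uM, galactose 100 uM, 1 h room temperature, then luciferase-based ATP detection.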
USP2a inh: USP2a (human) protease inhibition. O75604. USP2 core, Ub-CHOP2 coupled fluorogenic reporter, 485/531. Potency, µM (highest dose often 38.3 µM), for the others: top-dose activity change, negative = inhibition, usual class: inhibitors. 330,000 tested, 0.01% active. AID 463254;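 further: plate controls were DMSO wells for no effect and full inhibition by NEM control for full effect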
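Deubiquitinase activity read as fluorescence (485/531 nm) after Ub-CHOP2 cleavage activates the enterokinase reporter on its substrate; USP2 core 10nM, Ub-CHOP2 and substrate 25nM each, 30min compound preincubation then 60min RT; data normalized to NEM, curves fitted.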
TrxR1 substrate: substrates of rat thioredoxin reductase 1. O89049. purified TrxR1 substrate turnover, NADPH consumption readout. Potency, µM (highest dose often 114 µM), for inactives: top-dose activity change, negative = substrate turnover. 390,000 tested, 0.01% active; further: nearly all actives have a fitted effect of over 50% in size
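Rat TrxR1, dispensed at 90 nM, was prereduced with 400 uM NADPH (final) for 5 min at ~22 deg C, then incubated with compound 15 min before 400 uM selenite. A first-read NADPH fluorescence drop versus no-compound background flagged substrates.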
Eya2 phos inh: blocks the phosphatase activity of human Eya2; O00167; recombinant Eya2, OMFP fluorescence dephosphorylation (OMFP is methylfluorescein phosphate); Potency, µM (top dose mostly 76.9 µM), for inactives: top-dose activity, negative = inhibition, usual class: inhibitors; 330,000 tested, 0.006% active
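Eya2 (0.2 uM) preincubated 10 min at ambient with compound, then OMFP substrate added at 50 uM; 10 min reaction in 50 mM HEPES pH 7.5, 50 mM NaCl, 5 uM MgCl2, 0.05% BSA, 1 mM DTT. Fluorescence read at Ex 485/Em 525 nm.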
Starred values were filed as active, the others as inactive; ? = inconclusive; · = no result shown; ! = not confirmed by another sample; [ ] = dose if it differs, or a comment. The call rests on the fitted dose curve; in most records, active means well fitted curve in the direction sought with a large enough effect; inconclusive means small, poorly fitted or top-dose-only effect, or another doubt; inactive means no such curve, though single readings can be large; an effect the other way counts as inactive or inconclusive. Unless noted, on the % scale 0 is the no-effect control and ±100 the full control effect; potency means the concentration at half of the fitted maximal effect.

SMILES	rTrxR1 inhibitor	RGS4 inh	GALK inhibitor	USP2a inh	TrxR1 substrate	Eya2 phos inh
S=c1sc2c(Cl)ncnc2n1-c1ccccc1	16µM*	-17%[56.9 µM]	-4%	2%	-4%	-10%
Cc1nc(N2CCN(C)CC2)c2nnn(Cc3ccccc3)c2n1	12%	-10%	·	·	6%	·
O=C(/C=C/c1ccc([N+](=O)[O-])cc1)NCc1cccnc1	-16%	-17%	0%	-2%	-9%	3%
CN(C)c1c(Cl)cc(/C=C2\C=Cc3ccccc32)cc1Cl	-8%	·	·	·	9%[0.0914 µM]	·
O=C(NCCSc1ccc(Cl)cc1)c1ccco1	10%	-24%	-1%	4%	2%	14%
C#CCOCCOCCOCCNc1nc(N2CCN(C(=O)CCCCCCCCCCNC(=O)[C@H]([C@@H](C)CC)n3cc(CCCCN=C(N)N)nn3)CC2)nc(N2CCN(C(=O)CCCCCCCCCCNC(=O)[C@H](CCCN=C(N)N)n3cc(C[C@@H](C)CC)nn3)CC2)n1	·	·	·	11µM*	·	-24%
CCCC1(C)C(C#N)C(=O)NC(=O)C1C#N (stereo not drawn)	8%[2.29 µM]	-13%	·	·	-5%[57.1 µM]	·
O=C1CN(S(=O)(=O)c2cc(Br)ccc2Br)CCN1	13%	6%	·	-4%	1%	-4%
CCOC(=O)N1CCN(C(=O)Nc2sc3nc4n(c(=O)c3c2C)CCC(C)CC4)CC1 (stereo not drawn)	28µM*	15%	-1%	2%	6%	-6%
CCC(=O)Oc1oc(-c2ccccc2)nc1C=Nc1ccc(C)cc1	7%[11.4 µM]	-7%	-6%	0%	5%[11.4 µM]	-6%
COc1cccc2nccc(/C=C/c3ccc(N(C)C)cc3)c12	-6%	·	·	·	-11%	·
O=C(Nc1ccc2nccnc2c1)N1CCCCCC1	-16%	-38%	·	·	38%	·
CCn1nc([N+](=O)[O-])c(C(C#N)c2nc3cc(C(F)(F)F)ccc3s2)c(Cl)c1=O (stereo not drawn)	32µM*	?	-10%	-12%	-9%	-7%
COC(=O)C1=C(C)OC(N)=C(C#N)C1c1ccco1 (stereo not drawn)	1%	-27%	1%	0%	0%	-10%
COc1ccc(-c2nc3scc(CCNS(=O)(=O)c4ccc(Oc5ccccc5)cc4)n3n2)cc1OC	19%[57.1 µM]	9%	·	·	-5%[57.1 µM]	·
Cc1ccc(CS(=O)(=O)c2ncc(Cl)c(C(=O)Nc3nc4ccc(C)cc4s3)n2)cc1	?	-17%	·	·	1%	·
COC(=O)c1ccc(NC(=O)c2nc(S(=O)(=O)Cc3cccc(C)c3)ncc2Cl)cc1	20µM*	?	2%	-7%	-2%	?
CC1CCN(CC[S-])CC1.O.O.[Cl][Pt]	1.4µM*	·	·	·	-7%	·
COC(=O)c1ccccc1NC(=O)COc1ccccc1C(=O)Nc1ccccc1	30%	·	·	·	3%	·
COc1cc(OC)c(OC)cc1/C=C/c1cc[n+](C)c2ccccc12	-16%	·	·	·	-12%	·
Oc1ccccc1/C=N/c1c(-c2ccco2)nc2ccccn12	79µM*	?	-1%	-3%	81%	2%
COCCn1c(C)cc(O)c(C(c2ccc(OC)cc2)N2CCN(c3ccccc3)CC2)c1=O (stereo not drawn)	14µM*	1%	·	·	6%[57.1 µM]	·
Cc1ccc2oc(C(=O)N(C)Cc3ccc(C)o3)c(C)c2c1	7.1µM*	-65%[56.9 µM]	0%	0%	-5%	-3%
COC(=O)CN(C)C1CC(=O)N(c2ccc(Cl)cc2)C1=O (stereo not drawn)	35µM*	?	-2%	0%	-1%	6%
NC(=O)c1ccccc1NC(=S)NC(=O)c1ccc(Br)o1	25µM*	-24%	0%	-5%	-9%	-5%
SMILES	rTrxR1 inhibitor	RGS4 inh	GALK inhibitor	USP2a inh	TrxR1 substrate	Eya2 phos inh
CSc1nnc(NC(=O)c2nc(S(=O)(=O)Cc3ccccc3)ncc2Cl)s1	32µM*	?	-6%	1%	-8%	5%
Cc1ccc(C)c2c1NC(C(=O)O)C1CC=CC21 (stereo not drawn)	3.2µM*	?	·	·	6%	·
Cc1nn(-c2ccccc2)c(C)c1C(=O)OCC(N)=O	22%	-7%	9%	0%	4%	4%
Cc1c(Cn2cnc3c(cnn3C(C)(C)C)c2=O)cccc1C(F)(F)F	7%	·	·	·	-6%	·
CC1CCN(Cc2nc(Cl)c3c4c(sc3n2)CCC4)CC1	32µM*	3%	-1%	0%	1%	0%
Cc1ccc2oc(C(=O)N(C)Cc3ccon3)c(C)c2c1	14%	10%	-1%	3%	-2%	3%
C=CC(C)=C[C@@]1(C)SC(=O)C(C)=C1O	23%[57.1 µM]	5%[56.9 µM]	·	·	-10%[57.1 µM]	-2%
O=C(C[n+]1cccc2cc(Cl)ccc21)c1cccc([N+](=O)[O-])c1	-1%	·	·	·	-8%	·
COc1ccc(NC2C=CS(=O)(=O)C2)cc1 (stereo not drawn)	16µM*	-21%	5%	·	7%	·
O=C(CN(C(=O)Cn1nnc(-c2cccs2)n1)c1ccc2c(c1)OCCO2)NCc1ccccc1	2%[57.1 µM]	2%[11.4 µM]	-3%	-3%	-6%	-29%
O=C(COc1ccccc1C(=O)Nc1ccccc1)Nc1cccc([N+](=O)[O-])c1	5%	·	·	·	-3%	·
O=C(Nc1ccc(Cl)cc1Cl)c1cccc(N2C(=O)C=CC2=O)c1	2µM*	-47%[11.4 µM]	-4%	3%	5%	7%
CO[C@@H]1[C@@H](OC2OC(C)C(OC3CC(C)(O)C(OC(=O)CC(C)C)C(C)O3)C(N(C)C)C2O)[C@@H](CC=O)C[C@@H](C)C(=O)/C=C\C2O[C@H]2C[C@@H](C)OC(=O)C[C@H]1OC(C)=O (stereo partly drawn)	-25%	·	·	·	-10%	·
O=C(/C=C1\C(=O)Nc2ccccc21)/C=C1\C(=O)Nc2ccccc21	1µM*	?	-4%	6%	1%	-16%
O=S(=O)(c1ccc(Cl)cc1)N1CCN(c2nc(-c3ccccc3)nc3ccccc23)CC1	12%	12%	·	·	3%	·
Cc1cc(O)c(C(=O)/C=C/c2cccc([N+](=O)[O-])c2)c(=O)o1	-29%	-14%	-2%	?	-2%	1%
CN1CCc2nc(SCC(=O)Nc3cccc(F)c3)c(C#N)c(-c3cccs3)c2C1	5µM*	?	0%	26%	5%	-5%
Cc1ccc(SC(=O)c2c(C)noc2-c2cc(C)on2)cc1	40µM*	-30%	·	4%	-6%	3%
Cc1ccc(-c2nnc(SC(C)C(=O)NCc3ccco3)n2C)cc1 (stereo not drawn)	4%	·	·	·	-5%	·
COc1ccc(S(=O)(=O)N2CCCN(CC(=O)Nc3ccc4c(c3)OCO4)CC2)cc1	79µM*	-25%	-6%	2%	-8%	?
O=C(O)Cc1c[nH]c2ccc(O)cc12	11µM*!	21µM*!	·	·	23%[57.1 µM]	8%
Cc1ccc(S(=O)(=O)CCC(=O)c2ccc(F)cc2)cc1	1.6µM*	-44%	-7%	-1%	-3%	-3%
Cc1ccc(NC(=O)/C=C\C(=O)NCC(=O)O)cc1C	45µM*	-38%	2%	2%	3%	-1%
C(=C\c1ccnc2ccccc12)/c1ccccc1	-5%	·	·	·	5%[0.0914 µM]	·
CC1CCCCC1NC(=O)COC(=O)/C=C/c1ccco1 (stereo not drawn)	-21%	-28%	·	-5%	-10%	6%
C/C(=N\NC(=O)c1nnn(-c2nonc2N)c1-c1cccs1)c1ccncc1	35µM*	-10%	-5%	2%	2%	2%
COC(=O)CSC1=C(C#N)C(=O)NC(c2ccccc2)S1 (stereo not drawn)	28µM*	-56%[56.9 µM]	-2%	1%	-24%	15%
CCN1c2ccccc2N(C)C1(C)c1ccccc1 (stereo not drawn)	45µM*	?	1%	8%	-10%	-2%
